Source: PubChem BioAssay (National Center for Advancing Translational Sciences (NCATS))
SW480 rerep = A quantitative high throughput screen for small molecules that induce DNA re-replication in SW480 colon adenocarcinoma cells | hit rate 1.8% among 340,000 | Potency, µM (doses to about 46.1 µM), most hits filed as activators | SW480 DNA re-replication, Hoechst DNA content imaging, 48 h | AID 624297, 2012; further: nearly all actives have a fitted effect of over 55% in size
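Readout is total intensity of Hoechst-stained nuclei, excited at 405 nm and collected at 500-530 nm. Compound treatment lasted 48 hr at 37 C in 5% CO2 before staining.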
Giardia kill = Small Molecules that selectively kill Giardia lamblia: qHTS; Giardia lamblia trophozoite viability; activity change, % at 7.66 µM, hits read low; hit rate 0.15% among 340,000; in the data active means activity change below about -80%; inconclusive means between about -30% and that limit;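 further: parasites exposed to compound for two days anaerobically before the ATP read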
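Anaerobic 48 hrs incubation at 37 deg C of 100 trophozoites/well with test compounds; ATPLite 1-Step luminescence, 15-30 min RT, reports cellular ATP as viability.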
uPA surface inh = qHTS for Inhibitors of Cell Surface uPA Generation; cell surface uPA generation assay, qHTS; Potency, µM (doses to about 38.3 µM), usual class: inhibitors; hit rate 0.31% among 330,000; AID 540303, 2011; active means well fitted inhibition curve with a large enough effect; inconclusive means small, poorly fitted or top-dose-only effect; inactive means no such curve, though single readings can be large or run the other way; tested in mouse RAW 264.7 cells; further: nearly all actives have a fitted effect of over 55% in size
MCF10A rerep = A quantitative high throughput screen for small molecules that induce DNA re-replication in MCF 10a normal breast cells; MCF 10A DNA re-replication, Hoechst nuclear intensity, 48 h; Potency, µM (top dose mostly 46.1 µM), actives largely listed as activators; hit rate 2.9% among 350,000; AID 624296, 2012; further: nearly all actives have a fitted effect of over 50% in size
Of the large screens only hits and unclear results are named; the others gave an inactive call. Shown are actives, neighbours in structure and some others; about 4.3% of the full set was active somewhere. Unless noted, the call rests on the fitted dose curve; in most records, active means well fitted activation curve with a large enough effect; inconclusive means small, poorly fitted or top-dose-only effect; inactive means no such curve, though single readings can be large or run the other way.

CCOC(=O)c1c(NC(=O)CSc2nnnn2-c2ccc3c(c2)OCO3)sc(C)c1C	SW480 rerep inconclusive
COc1cccc(C(=O)N/N=C(\C)c2ccc(NC(=O)Cc3ccccc3)cc2)c1OC	SW480 rerep inconclusive, MCF10A rerep inconclusive
COc1ccc(NC(=O)Nc2nccs2)cc1	SW480 rerep 12µM, MCF10A rerep inconclusive (no result: uPA surface inh)
CC(=C/c1ccc(C(C)C)cc1)/C=N/NC(=O)c1ccncc1	MCF10A rerep 20.6µM
Cc1ccc(OCC(=O)N/N=C/c2cn(C)c3ccccc23)cc1	MCF10A rerep inconclusive
CCOC(=O)C1=C(Cc2ccc(OC)cc2)C(=O)c2ccccc2C1=O	SW480 rerep 6.5µM (no result: uPA surface inh)
COc1ccc(-n2cc(-c3ccc(OC)c(OC)c3)[nH]c2=S)cc1	SW480 rerep inconclusive
Cc1nn(Cc2ccc(C(=O)Nc3ccccc3F)cc2)c(C)c1Cl	MCF10A rerep 23.1µM
CCCCN(CC)c1nc(N)c2c(N)nc(OCC)cc2c1C#N	SW480 rerep inconclusive, MCF10A rerep 23.1µM
Cc1cc(C(C)(C)C)ccc1OCCCCN1CCCC1	MCF10A rerep 13µM
Clc1nc(NCc2ccco2)nc(N2CCCCC2)n1	SW480 rerep 4.6µM, MCF10A rerep inconclusive
COc1cc(/C=C/C(=O)c2ccc3c(c2)OCO3)cc(Cl)c1O	SW480 rerep inconclusive, MCF10A rerep 9.2µM
Clc1ccc(C2=NNC(=NCc3ccc4c(c3)OCO4)SC2)cc1	SW480 rerep inconclusive, MCF10A rerep inconclusive
COc1ccc(CC(=O)Nc2cccc3c2CCCC3)cc1	none
COc1ccc(CCN(CC(=O)NC(C)(C)C)C(=O)Cn2nnc(-c3ccc(C)o3)n2)cc1OC	none
COc1ccc(/C=N/Nc2nncn2N)cc1Br	none
Cc1ccc2oc(-c3ccc(C)c(NC(=O)Cc4cccs4)c3)nc2c1	none
CCC(C)n1c(=N)c(C#N)cc2c(=O)n3ccccc3nc21 (stereo unspecified)	SW480 rerep inconclusive, MCF10A rerep inconclusive
O=C(N/N=C/c1cn(-c2ccccc2)nc1-c1cccnc1)c1ccccc1	SW480 rerep inconclusive, MCF10A rerep 11.6µM
Cc1nn(Cc2ccc(C(=O)Nc3nccs3)cc2)c(C)c1Cl	MCF10A rerep 5.8µM
COC(=O)c1ccc(COc2ccccc2/C=C(\C#N)C(=O)Nc2ccc(C)cc2)cc1	MCF10A rerep inconclusive
CC(=O)c1ccc(S(=O)(=O)N2CCC(NC(=O)c3ccccc3)CC2)cc1	none
CN(Cc1ccccc1)C(=O)c1ccc(NC(=O)Cc2ccc(NC(=O)C3CCCN(S(=O)(=O)c4cccc([N+](=O)[O-])c4)C3)cc2)cc1 (stereo unspecified)	none
CN1CCc2c(C#N)c(N3CCCCC3)nc(NCc3ccccc3)c2C1	SW480 rerep inconclusive, MCF10A rerep 18µM
CC(C)N=c1c([N+](=O)[O-])nn(C)n1O	SW480 rerep inconclusive, Giardia kill inconclusive, MCF10A rerep 0.73µM
O=c1cc(/C=C/c2ccccc2)oc2c1ccc1ccccc12	MCF10A rerep 21µM
COc1ccc(C2=NOC(Cn3nc(C(=O)NCC4CC4)cc3-c3ccccc3)C2)cc1 (stereo unspecified)	none
COc1ccc(C(=O)C2C(=O)C(=O)N(Cc3ccco3)C2c2cccs2)cc1 (stereo unspecified)	none (no result: SW480 rerep, uPA surface inh, MCF10A rerep)
COc1cccc(Sc2ccccc2/C=N/NC(N)=O)c1	SW480 rerep 6.51µM, MCF10A rerep inconclusive
O=C(CN1C(=O)CS/C1=C\c1nc(-c2ccc(Cl)cc2)cs1)Nc1cccnc1Cl	SW480 rerep inconclusive, MCF10A rerep inconclusive
Cc1ccc(S(=O)(=O)N/N=C/c2ccc(O)c(O)c2)cc1[N+](=O)[O-]	SW480 rerep 21µM
COc1ccc(/C=C2\C(=O)NC(=O)c3ccccc32)cc1OC	SW480 rerep inconclusive, MCF10A rerep inconclusive
COc1ccc(/C=C/C(=O)OCC(=O)NC(C)CCc2ccccc2)cc1OC (stereo unspecified)	Giardia kill inconclusive
Cc1ccccc1-n1c(SCC(=O)c2c(N)n(C3CC3)c(=O)[nH]c2=O)nnc1N1CCOCC1	none
CC1CC=CC2C1C(=O)N(Cc1ccccc1)C2c1ccc2ccccc2c1Br (stereo unspecified)	none (no result: SW480 rerep, uPA surface inh, MCF10A rerep)
CCN(CC)CCNc1ncnc2c1sc1nc(N3CCCC3)c3c(c12)CC(C)(C)OC3	MCF10A rerep 21µM
